Sampled rows, rich in hits. Any-hit rate of the full collection: about 11%.
HttQ103 aggreg: qHTS Multiplex Assay to Identify Dual Action Probes in a Cell Model of Huntington: Aggregate Formation (GFP) | PC12 HttQ103-GFP aggregates, Acumen cytometry, 40 h | Potency, µM (top dose mostly 46.1 µM), for inactives: at the top dose activity change, negative = inhibition, usual class: inhibitors | AID 1688, 2009 | 220,000 compounds, 1.1% hits; active = well fitted curve in the direction sought with a large enough effect; inconclusive = small, poorly fitted or top-dose-only effect, or another doubt; inactive = no such curve, though single readings can be large; an effect the other way counts as inactive or inconclusive; also: potency is read from the fitted curve at half-maximal effect; % is scaled to controls: 0 for no effect and ±100 for the full control effect; nearly all actives have a fitted effect of over 60% in size
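Using laser scanning cytometry, GFP-positive aggregates were counted after lysis of PC12 cells induced with 100 nM tebufenozide to express HTT exon 1 Q103–GFP. Compounds were tested in titration.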
HTT cytoprotect: qHTS Multiplex Assay to Identify Dual Action Probes in a Cell Model of Huntington: Cytoprotection (ATP) | PC12 HTT-Q103 induced, cytoprotection, ATP luminescence, 40 h | Potency, µM (series often up to 56.4 µM), inactives show cytoprotection (ATP increase), actives largely listed as activators | 230,000 compounds, 0.14% hits | AID 1471, 2008; active = well fitted curve in the direction sought with a large enough effect; inconclusive = small, poorly fitted or top-dose-only effect, or another doubt; inactive = no such curve, though single readings can be large; an effect the other way counts as inactive or inconclusive; also: potency is read from the fitted curve at half-maximal effect; % of control where 0% means no effect; nearly all actives have a fitted effect of over 45% in size
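Huntington model: PC12 line, ecdysone-inducible HTTQ103 exon1–GFP, tebufenozide 100 nM. Test articles in a dose series. Endpoint luminescence from cellular ATP.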
GoLoco inh red: qHTS Assay for Inhibitors of RGS12 GoLoco Motif Activity (Red Fluorophore). Gai1:RGS12 GoLoco peptide FP, rhodamine, 10 min. 230,000 compounds, 0.44% hits. Guanine nucleotide-binding protein G(i) subunit alpha-1 (Homo sapiens), P63096. Potency, µM (doses to about 61.6 µM), for the others: at the highest dose activity, negative = inhibition, most hits filed as inhibitors; active = well fitted inhibition curve with a large enough effect, not every such curve was filed as active; inactive = no such curve, though single readings can be large or run the other way; also: potency is read from the fitted curve at half-maximal effect; % is scaled to controls: 0 for no effect and ±100 for the full control effect; nearly all actives have a fitted effect of over 30% in size
Target sequence (P63096 whole entry, looked up): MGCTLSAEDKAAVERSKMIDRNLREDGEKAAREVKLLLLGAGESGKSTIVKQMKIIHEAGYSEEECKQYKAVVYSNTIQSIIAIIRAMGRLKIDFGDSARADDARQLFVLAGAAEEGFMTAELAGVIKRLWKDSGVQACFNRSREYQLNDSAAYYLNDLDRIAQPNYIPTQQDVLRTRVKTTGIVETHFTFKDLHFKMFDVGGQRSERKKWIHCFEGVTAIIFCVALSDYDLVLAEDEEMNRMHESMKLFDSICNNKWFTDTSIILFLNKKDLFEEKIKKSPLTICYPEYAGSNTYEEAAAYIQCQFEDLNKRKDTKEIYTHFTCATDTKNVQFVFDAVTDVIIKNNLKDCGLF
HPGD block: qHTS Assay for Inhibitors of HPGD (15-Hydroxyprostaglandin Dehydrogenase); 15-hydroxyprostaglandin dehydrogenase [NAD(+)] (Homo sapiens), P15428; purified HPGD, NADH fluorescence kinetic, PGE2 substrate; Potency, µM, inactives show top-dose activity change, negative = inhibition, actives largely listed as inhibitors; 150,000 compounds, 4.3% hits; also: potency is read from the fitted curve at half-maximal effect; % is scaled to controls: 0 for no effect and ±100 for the full control effect
Target sequence (P15428 whole entry, looked up): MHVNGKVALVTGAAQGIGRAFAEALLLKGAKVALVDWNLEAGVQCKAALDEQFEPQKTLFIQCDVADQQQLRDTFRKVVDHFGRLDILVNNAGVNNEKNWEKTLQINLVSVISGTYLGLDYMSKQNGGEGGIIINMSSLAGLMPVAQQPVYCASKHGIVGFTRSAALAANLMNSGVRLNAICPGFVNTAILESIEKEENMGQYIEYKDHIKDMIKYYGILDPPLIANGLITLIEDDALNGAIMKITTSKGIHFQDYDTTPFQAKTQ
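NADH formation kinetics: reaction with 30 uM PGE2 and 1 mM NAD+ (final), 20 nM enzyme, Tris-HCl pH 8 with Tween 20, after 15 min compound preincubation at room temperature. Fluorescence change, last versus first of five reads.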
PNC assembly inh: High Content Assay for Compounds that inhibit the Assembly of the Perinucleolar Compartment; PC3M PTB-GFP, PNC prevalence imaging, 16 h; stronger effect = lower value; activity change (PNC), negative = inhibition, % at 10 µM; 140,000 compounds, 3.1% hits;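 active = readout at or below -70, meaning at least 70% loss of cells showing the perinucleolar compartment, a nuclear body marking cancer cells; inconclusive = readout between -30 and a set limit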;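 also: plate controls were DMSO wells for no effect and camptothecin positive control wells for full effect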
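PC3M cells stably expressing PTB-GFP, 750–1000 cells/well, treated 16 h at 37 °C with compound (23 nl of library stock), in duplicate. After paraformaldehyde fixation and Hoechst stain, imaged at 20x; PNC prevalence scored by image analysis.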
ALDH1A1 inh: qHTS Assay for Inhibitors of Aldehyde Dehydrogenase 1 (ALDH1A1); Aldehyde dehydrogenase 1A1 (Homo sapiens), P00352; Potency, µM (top dose mostly 75.3 µM), without a hit: top-dose activity, negative = inhibition, usual class: inhibitors; 220,000 compounds, 7.3% hits; AID 1030, 2008; Purified ALDH1A1, NADH fluorescence, propionaldehyde substrate;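 also: potency is read from the fitted curve at half-maximal effect; plate controls were no enzyme wells and a reference inhibitor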
Numbers without * were called inactive; ! = a repeat was not active; [ ] = remark or other dose. Unless noted, calls follow the shape of the dose curve; as a rule, active = well fitted inhibition curve with a large enough effect (not every such curve was filed as active); inconclusive = small, poorly fitted or top-dose-only effect, or another doubt; inactive = no such curve, though single readings can be large or run the other way.

Screening O=c1c(-c2cc(F)cc(F)c2)nc2cncnc2n1Cc1ccccc1Cl returned HTT cytoprotect -28%, GoLoco inh red 6% and ALDH1A1 inh -13%.
Cc1cc(C(=O)COC(=O)c2ccc(O)cc2)c(C)n1CC1COc2ccccc2O1 (stereo not given) was read as HttQ103 aggreg 17%, HTT cytoprotect 2%[10 µM], GoLoco inh red 16%, HPGD block -5%, PNC assembly inh -81* and ALDH1A1 inh inconclusive.
Screening CC(=O)c1cccc(NC(=O)N2CCCC2C(=O)Nc2c(C)cccc2C)c1 (stereo not given) returned HttQ103 aggreg 2%, HTT cytoprotect 5%, GoLoco inh red -6%, HPGD block -8%, PNC assembly inh 5 and ALDH1A1 inh 25µM*.
For CCOc1ccc(C2c3c(oc4ccccc4c3=O)C(=O)N2CCCN2CCOCC2)cc1 (stereo not given) the results were HttQ103 aggreg 8%, HTT cytoprotect 11%, GoLoco inh red 6%, HPGD block -18%, PNC assembly inh 30 and ALDH1A1 inh 6.3µM*.
`CCCC1=NN2C(=N)/C(=C\c3ccc(SCc4ccco4)o3)C(=O)N=C2S1` gave HttQ103 aggreg -8%[1.84 µM], HTT cytoprotect -9%, GoLoco inh red 326%, HPGD block 22µM*, PNC assembly inh -27 and ALDH1A1 inh 22µM*.
For O=C(c1ccc(S(=O)(=O)c2ccccc2Cl)c([N+](=O)[O-])c1)N1CCCCCC1 the results were HttQ103 aggreg inconclusive, HTT cytoprotect 2%[10 µM], GoLoco inh red 9%, HPGD block 25µM*, PNC assembly inh -105* and ALDH1A1 inh inconclusive.
For CSc1nc(=S)cc(C)[nH]1 the results were HttQ103 aggreg -9%[9.22 µM], HTT cytoprotect 0%[10 µM] and GoLoco inh red 5.6µM*.
Screening COc1ccc(-n2nnnc2SCC(=O)NCCc2ccccc2)cc1OC returned HttQ103 aggreg 1%, GoLoco inh red -5% and ALDH1A1 inh -15%.
`CC1CC(C)CN(C2CCN(Cc3cccnc3)CC2)C1` (stereo not given) gave HttQ103 aggreg 3%, HTT cytoprotect 16%, GoLoco inh red 0%, HPGD block -4%, PNC assembly inh -16 and ALDH1A1 inh -16%.
`O=c1cc(-c2ccc(O)cc2)oc2cc(O)cc(O)c12` gave HTT cytoprotect inconclusive, GoLoco inh red 18µM*!, HPGD block 32µM*! and ALDH1A1 inh 1.8µM*!.
For CC[C@H]1NC(=O)c2cc(S(N)(=O)=O)c(Cl)cc2N1 the results were HttQ103 aggreg 25%[20.6 µM], HTT cytoprotect -1%[40.3 µM], GoLoco inh red -7%[21.6 µM], HPGD block -25% and ALDH1A1 inh -9%[20.9 µM].
Screening O=C(CCc1ccccc1)NC(NC(=S)Nc1ccc(Br)cc1)C(Cl)(Cl)Cl (stereo not given) returned HttQ103 aggreg -24%, HTT cytoprotect -14%, GoLoco inh red -8%, HPGD block -12%, PNC assembly inh inconclusive and ALDH1A1 inh -9%.
`Cc1cc(C)c(NS(=O)(=O)c2ccc(NC(=O)c3cccs3)cc2)c(C)c1` gave HttQ103 aggreg 13%, HTT cytoprotect -11%[10 µM], GoLoco inh red -4%, HPGD block -12%, PNC assembly inh 25 and ALDH1A1 inh 3%.
`O=C(CCC1CCCCC1)NCc1ccccn1` gave HttQ103 aggreg -16%, HTT cytoprotect -28%[0.074 µM], GoLoco inh red 14%, HPGD block 32µM*, PNC assembly inh inconclusive and ALDH1A1 inh 4%.
For CCOC(=O)c1c(NC(=O)CNCCOC)sc2c1CCCC2 the results were HttQ103 aggreg 6%, HTT cytoprotect 7%[10 µM], GoLoco inh red 8%, HPGD block -21%, PNC assembly inh 256 and ALDH1A1 inh 25µM*.
Screening c1csc(CNc2nc(-c3ccoc3)nc3ccccc23)c1 returned HTT cytoprotect -7%, GoLoco inh red 18% and ALDH1A1 inh -9%.
CCn1c(C)cc(/C=C2\NC(=O)N(Cc3ccccc3)C2=O)c1C was read as HttQ103 aggreg -5%, HTT cytoprotect -8%, GoLoco inh red -18%, HPGD block -13%, PNC assembly inh 2 and ALDH1A1 inh 8.9µM*.
CCc1ccc(NC(=S)N(CCN(C)C)C(C)c2ccncc2)cc1 (stereo not given) was read as HttQ103 aggreg 0%, HTT cytoprotect -11%, GoLoco inh red 1% and ALDH1A1 inh 6%.
CN1/C(=C\C=C(C#N)C#N)C(C)(C)c2ccccc21 was read as HttQ103 aggreg inconclusive, GoLoco inh red 202% and ALDH1A1 inh 9%.
For CC(C)c1ccc(CN2CCN(C(=O)CCl)CC2)cc1 the results were HttQ103 aggreg inconclusive, GoLoco inh red 2% and ALDH1A1 inh 0.56µM*.
For CCC(CC)(CC(=O)Nc1cccc(/C=C/c2nc(C3CCC3)cs2)c1)C(=O)O the results were HttQ103 aggreg -1%, HTT cytoprotect -194%, GoLoco inh red -1%, HPGD block inconclusive and ALDH1A1 inh inconclusive.
Screening O=C(CSc1nnc(-c2ccc(Cl)cc2)n1-c1ccc(Cl)cc1)N/N=C/c1ccco1 returned HttQ103 aggreg -8%, HTT cytoprotect -13%[10 µM], GoLoco inh red 7%, HPGD block -18%, PNC assembly inh 11 and ALDH1A1 inh inconclusive.
N[C@@]1(C(=O)O)CN[C@@H](C(=O)O)C1 was read as HTT cytoprotect -15%, GoLoco inh red 4% and ALDH1A1 inh 15%.
For Nc1ccc2c3c(cccc13)C(=O)N(c1ccccc1)C2=O the results were HttQ103 aggreg inconclusive, HTT cytoprotect -18%, GoLoco inh red -23% and ALDH1A1 inh 28µM*.
O=C(COC(=O)c1cc(-c2ccco2)nc2ccccc12)NCc1ccc2c(c1)OCO2 was read as HttQ103 aggreg 3%, HTT cytoprotect 9%[10 µM], GoLoco inh red 2%, HPGD block inconclusive, PNC assembly inh -100* and ALDH1A1 inh inconclusive.
COc1ccc(C(=O)OCC(=O)Nc2cc(S(=O)(=O)N3CCOCC3)ccc2N2CCCC2)cc1 was read as HttQ103 aggreg -1%, HTT cytoprotect 6%, GoLoco inh red 6% and ALDH1A1 inh -7%.

Compound activity as filed in PubChem.
